# MITF primary – inhibitors of human MITF; AID 1259374; AlphaScreen MITF homodimerization, bead proximity signal; inhibition, % at 2.6 µM; actives 0.91% (n = 650,000); O75030; in the data active means inhibition above about 50%;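 further: 0% = vehicle wells with protein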
# Target sequence (O75030 whole entry, looked up): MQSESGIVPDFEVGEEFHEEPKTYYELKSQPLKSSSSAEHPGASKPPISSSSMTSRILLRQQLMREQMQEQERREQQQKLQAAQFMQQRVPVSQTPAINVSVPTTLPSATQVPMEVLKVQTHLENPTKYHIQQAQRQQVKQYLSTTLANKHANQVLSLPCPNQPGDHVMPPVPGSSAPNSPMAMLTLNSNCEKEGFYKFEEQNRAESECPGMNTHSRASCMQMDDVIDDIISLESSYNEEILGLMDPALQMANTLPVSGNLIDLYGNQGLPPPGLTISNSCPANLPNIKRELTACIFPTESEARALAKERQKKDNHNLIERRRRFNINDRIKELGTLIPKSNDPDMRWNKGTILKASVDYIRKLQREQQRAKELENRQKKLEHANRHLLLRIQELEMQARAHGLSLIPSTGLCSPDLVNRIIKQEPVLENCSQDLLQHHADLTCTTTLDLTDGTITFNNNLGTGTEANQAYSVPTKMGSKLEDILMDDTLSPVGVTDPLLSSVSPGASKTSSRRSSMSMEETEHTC
# TEAD-YAP block – TEAD-YAP interaction inhibition | AID 1259422 | inhibition, % at 9.12 µM | actives 1.4% (n = 640,000) | HEK-TIYL cells, TEAD-Gal4/YAP UAS-luciferase luminescence; in the data active means inhibition above about 32%;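 further: 0% = median of test compound wells and 100% = reference inhibitor wells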
# GPR151 ag – activators of human GPR151 | activation, % at 11.2 µM | PathHunter beta-arrestin GPR151 cells, luminescence | Q8TDV0 | AID 1508602 | actives 1% (n = 650,000); in the data active means activation above about 4.9%;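 further: 0% = median of compound wells and 100% = cells with positive control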
# FBW7 act – activators of human E3 ligase FBW7; Q969H0; AlphaScreen FBW7–phospho-cyclin E peptide binding, activator screen; normalized activity (activation), % at 26.1 µM; actives 0.13% (n = 650,000); AID 1259310; in the data active means normalized activity above about 1.9%;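 further: purified mutant Fbw7 with reduced substrate affinity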
# * = called active by the depositor. A selection: hits, their analogues and other compounds. The true share with any hit is near 3.5%.
SMILES,MITF primary,TEAD-YAP block,GPR151 ag,FBW7 act
COc1ccc(-c2nnc(SCC(=O)Nc3ccc(C(=O)O)cc3)n2C)cc1,8,-3,-2,0
Cc1cccc(C(=O)N2CCN(c3ccccc3F)CC2)c1[N+](=O)[O-],-2,3,-3,0
COc1cc2[nH]c(=S)nc(NCCCN3CCCC3)c2cc1OC,-3,-2,1,0
CCn1ccc(C(=O)N2CCC(Oc3nc4c(F)cc(F)cc4s3)CC2)n1,7,0,0,2.4*
Cc1cc2c(cc3c(=O)n(CC(=O)N4CCCC(C)C4)nc(C)n32)s1 (stereo not drawn),17,2,0,0
CC(C)C(=O)Nc1cc(-c2nc3cc(C(C)C)ccc3o2)ccc1Cl,-15,45*,0,0
COCC(=O)Nc1nc2c(s1)C(=O)CC(C(=O)NCc1cc3ccccc3s1)C2 (stereo not drawn),9,7,-1,0
O=C(N/N=C/c1ccc([N+](=O)[O-])cc1)c1cccc(O)c1,12,40*,-2,0
COC(=O)c1ccc(/C=C/C(=O)c2ccc(F)cc2)cc1,0,-40,3,0
COC(=O)c1ccc2c(c1)C(=O)/C(=C/c1ccc(O)cc1)O2,0,52*,2,0
Cc1ccc(-n2ncc3c(Oc4ccc(F)cc4)ncnc32)cc1,-1,58*,0,0
CC(C)Oc1ccc(C(=O)Nc2nc3ccccc3s2)cc1,1,73*,-6,0
O=C1CCC(NC(=O)c2ccc(Cl)cc2)C(=O)N1 (stereo not drawn),-2,7,-1,0
Cc1nn(C)c(C)c1-c1nc2ncnc(NCc3ccccc3)c2[nH]1,1,8,1,0
COc1ccc(C(C)(C)C)cc1NC(=O)COC(=O)c1ccc(Br)o1,-11,-4,0,0
COc1cc(/C=N/O)cc(OC)c1OC,14,4,0,0
COc1ccc(CCNc2nc(-c3csc4ccccc34)nc3c2ncn3-c2ccccc2)cc1,20,-3,-1,0
CCc1ccc(C2=CC(c3cc(OC)ccc3OC)n3ncnc3N2)cc1 (stereo not drawn),4,51*,0,0
Cc1ccc2nc(CSc3nnc(NCc4ccccc4)s3)cc(=O)n2c1,0,-2,1,0
CN(Cc1ccccc1)C(=O)CSc1nc2cc(C(=O)NCC3CCCO3)ccc2c(=O)n1Cc1ccco1 (stereo not drawn),-5,38*,1,0
O=C(Nc1nc2ccccc2[nH]1)c1ccc(Cl)cc1Cl,-10,84*,-11,0
c1cncc(-c2nnc(SCc3nc4ccccc4[nH]3)o2)c1,-6,44*,-1,0
CC(C)S(=O)(=O)/C(Cl)=C(\Cl)C(=O)Nc1ccccc1Cl,24,95*,-3,0
Cc1ccc(-n2nc(C)c3c(=O)c(C(=O)Nc4ccccc4C)c[nH]c32)cc1,-9,2,-1,0
Cc1ccc(Cn2c3ccccc3c3cnn(CC(=O)N4CCCC4)c(=O)c32)cc1,11,11,0,0
SMILES,MITF primary,TEAD-YAP block,GPR151 ag,FBW7 act
Cc1ccc(C2=NS(=O)(=O)N(C)C(C(=O)NCC(C)C)=C2)cc1,4,0,2,0
COc1cccc(/C=N\NC(=O)c2n[nH]c3c2CCCC3)c1OC,-15,-21,-1,1
Cc1ncn(-c2ccc(Nc3ncc4cccc(-c5ncco5)c4n3)cc2)n1,43,70*,-1,1
COC(=O)c1cn[nH]c1NC(=S)Nc1ccc(C)cc1C,5,80*,-2,0
CN1CCC(=NNC(=O)c2cc(O)c(O)c(O)c2)CC1,83*,-2,0,0
COc1ccc(NC(=O)c2cc(C(C)C)n(-c3nc4ccccc4s3)n2)cc1OC,-7,56*,0,0
COc1ccc(CC(=O)Nc2cc(C)on2)cc1,18,4,-1,0
Cc1ccccc1CN1CCN(Cc2cccc3ccccc23)CC1,79*,-6,0,0
O=C(Nc1ccc(N2CCOCC2)cc1)c1ccnc(N2CCC(N3CCOCC3)CC2)c1,6,8,1,0
Cc1ccc(C(=O)Cn2c3ccccc3n3nc(C)nc23)cc1,0,47*,-1,0
COc1ccc(-c2cc(Nc3ccc(Oc4ccccc4)cc3)nc(N)n2)cn1,6,44*,2,0
O=C1c2ccc([N+](=O)[O-])cc2C(=O)N1Cc1ccccc1[N+](=O)[O-],-12,5,0,0
O=C(O)C1CCCCN1S(=O)(=O)c1ccc(Br)s1 (stereo not drawn),7,-1,3,0
Cc1ccc(OCC(=O)Nc2ccc(Cl)cn2)c(Br)c1,-6,40*,-2,0
COc1cccc(CN(CCN(C)C)C(=O)c2cnc3ccc(-c4cn[nH]c4)cn23)c1,1,45*,1,0
Cn1ccnc1CN1CCN(c2nc3nonc3nc2NC2CC2)CC1,-12,6,-1,0
O=C(CNCCCO)Nc1ccccc1N1CCCCCC1,22,-4,-1,1
Oc1ccc(CCNc2ccnc(Nc3ccc(C(F)(F)F)cc3)n2)cc1,-7,1,2,0
COc1cc(S(=O)(=O)N(Cc2ccccc2F)C2CCCC2)ccc1-n1cnnn1,-5,67*,1,0
c1cnc2ccc(Nc3nccc(Nc4ccc(N5CCOCC5)cc4)n3)cc2c1,24,82*,5,0
Cc1ccc(CN2CCN(CC(O)COc3ccc(OCC(O)CN4CCN(Cc5ccc(C)cc5)CC4)cc3)CC2)cc1 (stereo not drawn),0,-8,-2,0
COc1ccc(CCNC(=O)c2c[nH]c3ccc(S(=O)(=O)N4CCc5ccccc54)cc3c2=O)cc1OC,17,35*,0,0
Nn1c2ccccc2n2cc(-c3ccc(Cl)cc3)nc12,4,56*,-6,1
Nc1nc(NCc2cccc(C(F)(F)F)c2)cc(-c2ccccc2)n1,2,45*,1,0
COc1ccc(NC(=O)c2c(NCc3ccc(C)o3)sc3c2CCC3)cc1,2,4,2,0
COc1ccc(-c2nc(NCCN3CCOCC3)c3ncn(-c4ccccc4)c3n2)cc1,16,47*,-1,0
Cc1cccc(C(=O)N[C@H](C(=O)Nc2nc3ccccc3[nH]2)C(C)C)c1,-11,66*,0,0
C/C(=N\Nc1nc2ccccc2s1)c1ccc(O)cc1,12,-59,-1,0
COc1ccc(NC(=O)c2nnn(-c3ccc(F)c(Cl)c3)c2C)cc1,-14,1,0,0
CNC(=O)/C(C#N)=C/c1c(Oc2cc(C)cc(C)c2)nc2ccccn2c1=O,18,32*,-6,0

# Bioassay records deposited in PubChem by The Scripps Research Institute Molecular Screening Center.
